This is one part of a sample in which hits are shown more often than they occur.
Dicer processing: human Dicer pre-microRNA cleavage inhibition | Q9UPY3 | cat-ELCCA pre-miR-21 Dicer processing, chemiluminescence; stronger effect = higher value | z-score at 25 µM | hit rate 6% among 47,000 | AID 1347074; in the data active = z-score above about 3, passing the limit was not always enough;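 also: plate controls were vehicle for no effect and no enzyme for full effect; higher signal means more uncleaved substrate so more Dicer inhibition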
Target sequence (Q9UPY3 whole entry, looked up): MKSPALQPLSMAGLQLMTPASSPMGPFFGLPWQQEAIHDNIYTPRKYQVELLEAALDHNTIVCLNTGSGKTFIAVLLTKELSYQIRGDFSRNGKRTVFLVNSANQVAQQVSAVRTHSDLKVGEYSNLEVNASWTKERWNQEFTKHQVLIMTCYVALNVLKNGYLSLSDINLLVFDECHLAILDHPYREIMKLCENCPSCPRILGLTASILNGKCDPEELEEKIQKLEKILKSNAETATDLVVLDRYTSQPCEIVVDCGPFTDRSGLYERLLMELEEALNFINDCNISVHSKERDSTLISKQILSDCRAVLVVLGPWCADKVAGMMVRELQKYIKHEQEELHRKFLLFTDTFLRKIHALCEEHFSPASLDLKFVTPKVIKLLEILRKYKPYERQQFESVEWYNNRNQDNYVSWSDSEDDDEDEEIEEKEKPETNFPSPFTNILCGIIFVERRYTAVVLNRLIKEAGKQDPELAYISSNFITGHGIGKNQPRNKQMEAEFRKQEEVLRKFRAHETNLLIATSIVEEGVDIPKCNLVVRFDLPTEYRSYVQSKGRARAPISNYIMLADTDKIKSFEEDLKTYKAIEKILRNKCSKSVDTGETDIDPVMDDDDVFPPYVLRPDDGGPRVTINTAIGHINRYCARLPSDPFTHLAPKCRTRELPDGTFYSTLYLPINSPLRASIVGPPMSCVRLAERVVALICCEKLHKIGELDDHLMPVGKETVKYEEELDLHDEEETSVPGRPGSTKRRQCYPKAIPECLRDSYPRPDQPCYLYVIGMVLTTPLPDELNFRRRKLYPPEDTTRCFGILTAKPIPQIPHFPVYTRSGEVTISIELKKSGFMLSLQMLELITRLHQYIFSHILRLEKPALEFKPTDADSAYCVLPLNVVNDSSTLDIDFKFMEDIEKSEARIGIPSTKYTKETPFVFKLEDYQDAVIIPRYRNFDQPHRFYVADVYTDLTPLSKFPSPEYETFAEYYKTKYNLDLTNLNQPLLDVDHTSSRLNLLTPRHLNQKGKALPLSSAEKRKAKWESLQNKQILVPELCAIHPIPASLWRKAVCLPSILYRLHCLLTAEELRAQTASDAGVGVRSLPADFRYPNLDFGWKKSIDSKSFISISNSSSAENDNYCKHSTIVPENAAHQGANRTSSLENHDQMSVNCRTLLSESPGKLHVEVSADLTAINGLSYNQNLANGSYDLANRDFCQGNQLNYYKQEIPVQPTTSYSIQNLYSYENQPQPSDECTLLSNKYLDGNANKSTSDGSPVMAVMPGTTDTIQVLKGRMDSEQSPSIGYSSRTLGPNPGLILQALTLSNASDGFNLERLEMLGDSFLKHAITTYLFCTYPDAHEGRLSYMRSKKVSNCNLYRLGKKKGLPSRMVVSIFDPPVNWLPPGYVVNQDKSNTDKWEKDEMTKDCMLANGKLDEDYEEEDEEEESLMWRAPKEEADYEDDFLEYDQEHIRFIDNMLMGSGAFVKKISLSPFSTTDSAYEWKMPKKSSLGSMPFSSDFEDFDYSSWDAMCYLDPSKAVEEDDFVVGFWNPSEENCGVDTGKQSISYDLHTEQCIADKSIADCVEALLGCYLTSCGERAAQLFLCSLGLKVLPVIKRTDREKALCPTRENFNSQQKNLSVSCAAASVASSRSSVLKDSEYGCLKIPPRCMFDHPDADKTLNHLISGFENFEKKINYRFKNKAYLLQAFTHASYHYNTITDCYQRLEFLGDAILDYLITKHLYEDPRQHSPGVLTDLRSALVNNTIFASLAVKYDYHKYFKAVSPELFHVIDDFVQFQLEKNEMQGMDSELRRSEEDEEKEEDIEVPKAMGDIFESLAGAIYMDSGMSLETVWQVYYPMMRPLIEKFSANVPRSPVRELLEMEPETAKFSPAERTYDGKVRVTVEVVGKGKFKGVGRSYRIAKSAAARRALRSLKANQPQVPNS
The depositor's hits bear a star.

SMILES	Dicer processing
CCOC(=O)c1[nH]c(Cc2[nH]c(C(=O)OCC)c(C)c2C)c(C)c1C	-0.8
C/C(COc1ccc(-c2csnn2)cc1)=N\NC(N)=S	0.52
COc1cc(NC(C)=O)ccc1/C=N/NC(N)=S	4.4
O=C(O)c1ccc(S(=O)(=O)Nc2ccc3oc4c(c3c2)C(=O)CCC4)cc1	0.94
COc1ccc(C2/C(=C(/O)c3ccc(Br)cc3)C(=O)C(=O)N2CCO)cc1OC (configuration not stated)	-2.1
CCOC(=O)C1=C(C)NC2=C(C(=O)c3ccccc32)C1c1cccc(OC)c1 (configuration not stated)	-1.6
CC(C)Sc1c(Cl)cccc1NC(=O)c1ccc(Cl)cc1	-1.6
CCSc1sc(C(=O)OC)c(-c2cccs2)c1C#N	0.97
O=C(CSc1n[nH]c(-c2ccccc2Cl)n1)c1ccc(O)c(O)c1	4.9*
CN1CCN(C(=O)c2cnn3c2NC(c2ccc(Br)cc2)CC3C(F)(F)F)CC1 (configuration not stated)	4.7*
Cc1ccc(O)c(C2=NN3C(C2)c2ccccc2OC3c2ccsc2)c1 (configuration not stated)	2.9
COc1ccccc1-c1nnc(Sc2sccc2[N+](=O)[O-])n1-c1ccccc1	-0.48
COc1ccc(N2CC3CCc4ccccc4C3=N2)cc1 (configuration not stated)	-0.95
CCCS(=O)(=O)N1CCN(C2CCN(C(=O)OCC)CC2)CC1	-1.1
COc1ccc(C2=NN3C(C2)c2cc(Cl)ccc2OC3c2ccncc2)cc1 (configuration not stated)	9.1*
Nc1cc(C(F)(F)F)ccc1N1CCCCC1	-0.13
CC1=C(C(=O)OC2CCCCC2)C(c2ccc(C)cc2)C2=C(CCCC2=O)N1 (configuration not stated)	-0.55
CCCCCCCC(=O)Nc1nc2c(s1)CCc1cc(OC)ccc1-2	0.09
CCOC(=O)c1c(C)oc2ccc(NS(=O)(=O)c3cccs3)cc12	-0.75
COc1ccc(C2Nc3ccccc3-c3cc(C)nn32)cc1O (configuration not stated)	3.6*
C=CCOC(=O)Oc1ccc2c(=O)c(Oc3ccc(CC)cc3)coc2c1	1.3
CCCCc1cc(C)c2nc(-c3ccc(OC)c(OC)c3)cc(C(=O)O)c2c1	-6.4
Nc1ccc2nc(-c3ccc(O)cc3)sc2c1	3.5*
O=S(=O)(c1ccc(-c2cc(C(F)(F)F)on2)s1)N1CCC(O)(c2ccc(Cl)cc2)CC1	-1.9
Cn1nccc1NS(=O)(=O)c1ccc(C(C)(C)C)cc1	-0.85
SMILES	Dicer processing
COc1ccc(-c2cc(-c3ccccc3O)[nH]n2)cc1OC	5*
Cc1[nH]nc(Nc2ccc(C(C)C)cc2)c1[N+](=O)[O-]	0.47
C=CCNC(=S)NNC(=O)CN1c2ccccc2Sc2ccccc21	2
COc1ccc(O)c(C2=NN3C(C2)c2cc(Br)ccc2OC3c2ccsc2)c1 (configuration not stated)	1.4
c1cc(-c2nc3ccccc3o2)nc(-c2nc3ccccc3o2)c1	0.28
COc1ccc2c(c1)c(=O)oc1cc3occ(-c4ccc(F)cc4)c3cc12	1.5
c1cc(CN2CCN(Cc3ccncc3)CC2)ccn1	11
CC1CCc2c(sc3nc(SC(C)C)nc(NCc4ccccc4)c23)C1 (configuration not stated)	-0.04
NC(CSCc1c(F)cccc1Cl)C(=O)O (configuration not stated)	-0.31
Cc1nn(CC(N)=O)c(C)c1[N+](=O)[O-]	-0.68
Cn1c(=O)c2c(nc(NCc3ccco3)n2C)n(C)c1=O	-2.1
O=C(CS(=O)(=O)Nc1ccc(Cl)cc1)CS(=O)(=O)Nc1ccc(Cl)cc1	2.9
Cc1nnc(N2C(=O)C(=O)/C(=C(/O)c3ccc(Cl)cc3)C2c2ccccc2F)s1 (configuration not stated)	1.4
FC(F)(F)c1cc(-c2ccc3c(c2)OCO3)n[nH]1	-0.7
Oc1ccc(Cl)c(C(c2c[nH]c3ccccc23)c2c[nH]c3ccccc23)c1	0.64
NC(=O)c1ccc(NC(=O)c2nccnc2C(=O)O)cc1	0.08
Cc1cc(F)ccc1S(=O)(=O)N(C(=O)c1ccncc1)c1ccc2oc(=O)sc2c1	6.5*
COc1ccc(Nc2nc(-c3sc(C)nc3C)cs2)cc1	0.54
CSc1ccccc1NC1=NS(=O)(=O)c2ccccc21	-0.02
CCOc1ccccc1NC(=O)Oc1ccc(F)cc1Cl	-1.3
O=C(N=S1CCN(c2ncc(C(F)(F)F)cc2Cl)CC1)c1ccccc1	-0.31
CC1CC(=O)C2=C(C1)Nc1ncnn1C2c1ccccc1 (configuration not stated)	4.6*
O=C(Cn1nnc(N2CCOCC2)n1)NNC(=S)NC(=O)C1CC1	2.3
COc1ccc(-c2nc3n(n2)C(c2ccc(OC)c(OC)c2)C2=C(CCCC2=O)N3)cc1OC (configuration not stated)	-0.72
COc1ccc(C2CN=NC23CSc2ccccc2C3=O)cc1 (configuration not stated)	-1.7
SMILES	Dicer processing
O=C(CSc1nnnn1-c1ccccc1)c1ccccc1	0.17
COc1cc(-c2ccc3c(c2)OCO3)cc(=O)c2c(C)oc(C)c12	2.3
O=C1CC(C(=O)Nc2ccc(Br)cc2)SC(=Nc2ccccc2)N1 (configuration not stated)	-1.8
CC(C)c1ccc(S(=O)(=O)N(C(=O)c2cccnc2)c2ccc3oc(=O)sc3c2)cc1	2.7
COc1cccc(CN2CCN(Cc3cc(Br)ccc3O)CC2)c1OC	3.8*
O=C(O)c1ccc(S(=O)(=O)Nc2ccc3oc(=O)sc3c2)cc1	1.1
CCOC(=O)C1=C(C)NC2=C(C(=O)CCC2)C1c1ccc(Cl)cc1 (configuration not stated)	5.5
O=C(Nc1ccc(OC(F)(F)F)cc1)Nc1ccc2ccccc2n1	-1
CC(=O)Nc1ccc(S(=O)(=O)N(c2ccccc2C(F)(F)F)S(=O)(=O)c2ccc(NC(C)=O)cc2)cc1	0.03
N#Cc1c(SCc2ccc(Cl)cc2)nsc1Nc1ccc(Cl)cc1	3*
O=C(Nc1ccc(OC(=O)N(c2ccccc2)c2ccccc2)cc1)N1CCOCC1	3.9*
CCCOC(=O)C1=C(C)NC2=C(C(=O)CCC2)C1c1ccc(C)cc1 (configuration not stated)	0.83
COC(=O)C1=C(C)NC2=C(C(=O)CC(C)(C)C2)C1c1ccc(C)s1 (configuration not stated)	0.13
CCOC(=O)c1cnc(N2CCN(c3ncc(C(=O)OCC)c(C(F)(F)F)n3)CC2)nc1C(F)(F)F	-1.1
CCC1(CC)Cc2ccccc2C2=C(C(=O)N3CCOCC3)C(=O)C(=O)N21	4*
COc1cc(C(=O)NNS(C)(=O)=O)c(-n2c(C)ccc2C)cc1OC	-1.1
CC(C)c1ccc(C(=O)CC2(O)C(=O)Nc3ccccc32)cc1 (configuration not stated)	-1.4
Cc1cccc(OCc2nn3c(-c4ccccc4)nnc3s2)c1	-0.09
S=c1[nH]nc(CSCc2cccc3ccccc23)n1C1CCCCC1	3.6*
CCOc1cccc(C2Nc3c(C)cccc3-c3cc(C)nn32)c1O (configuration not stated)	2.7
COc1ccc(NC2CC(=O)N(c3ccc(OC(C)=O)cc3)C2=O)cc1 (configuration not stated)	1.3
CCOC(=O)c1c(NC(=O)CSc2nnc(C)c(=O)[nH]2)sc2c1CCCC2	3.3*
O=C(Nc1nnc(C2CCCO2)s1)c1c(-c2ccccc2)c(-c2ccccc2)n[nH]c1=O (configuration not stated)	0.09
Cc1ccc(C)c(NC(=O)/C=C/C(=O)O)c1	2.8
CCn1c(C)nc2cc(S(=O)(=O)NC)ccc21	2.5
CCOC(=O)C1=C(C)NC(C)=C(C(=O)OC)C1c1cccc([N+](=O)[O-])c1 (configuration not stated)	0.15
O=c1[nH]c(/C=C/c2cn(Cc3ccccc3)c3ccccc23)nc2ccccc12	2.1
O=S(Cc1c(Cl)cccc1Cl)c1ccc(C(F)(F)F)cn1 (configuration not stated)	-1.2
O=C(CSC1=NCCS1)n1c2c(c3ccccc31)CCCC2	-2.8

Screens (PubChem)
